Screens from PubChem.
Lmaj promast: Leishmania major promastigote growth inhibition; inhibition, % at 10 µM; Leishmania major promastigotes, resazurin fluorescence viability; 9% of 200,000 active; in the data active means inhibition above about 50%;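 further: promastigotes grown with compound for 44 hours at 28 °C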
RAM inhibit: blocks the yeast RAM network; S. cerevisiae dse1pr::URA3 reporter, 5-FOA growth OD615, 2 d; analog-sensitive cbk1-as2 kinase mutant strain; inhibition, % at 50 µM; 1.8% of 190,000 active; AID 868;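 active means inhibition above a set limit, 3 SD over mean compound inhibition, cut at about 8.4% in these data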;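 further: inhibition rescues growth on 5-FOA so higher OD means more RAM inhibition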
CHOP inhibitor: blocks CHOP induction under ER stress; CHO-K1 CHOP-promoter luciferase, tunicamycin-induced, 15-18 h; inhibition, % at 10 µM; 3.8% of 220,000 active;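 active means compounds that reduced the stress-induced luciferase reporter signal by more than about 70% of percent inhibition, limit read from the data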
WT yeast gro inh: growth inhibition of WT yeast, mitochondrial fusion screen | 2.1% of 190,000 active | AID 1362 | inhibition, % at 10 µM | mitochondrial fusion phenotypic screen, WT strain; in the data active means inhibition above about 58%; tested in S. cerevisiae
Large screens that a line does not name were inactive; ! = not active in a repeat. Shown are actives, neighbours in structure and some others; about 13% of the full set was active somewhere.

CCC1(C(=O)OC)NC(c2ccco2)C2C(=O)N(c3ccc(F)cc3)C(=O)C21 (stereo unspecified)	none
CCOC(=O)C1C(=O)C=C(/C=C/c2ccc(N(C)C)cc2)CC1c1ccccc1 (stereo unspecified)	none
CCOC(=O)C1(Cc2cccc(OC)c2)CCN(Cc2cccc3c2OCO3)CC1	Lmaj promast 53.9
O=C(Nc1ccc2c(c1)CCC2)c1cccc(F)c1	Lmaj promast 83
O=S(=O)(Nc1nc2ccccc2nc1N1CCc2ccccc2C1)c1ccc(Cl)cc1	Lmaj promast 57
O=C1CCC/C1=C\c1ccccc1	none
COc1ccccc1NS(=O)(=O)c1cccc(C(=O)N/N=C/c2ccc(N3CCOCC3)cc2)c1	Lmaj promast 52
CCC(CC)COC(=O)C(C#N)c1nc2ccccc2nc1N1CCN(CC)CC1 (stereo unspecified)	Lmaj promast 100.5
O=C1CC2(CCCC2)CC(=O)N1CCCCN1CCN(c2ncccn2)CC1	Lmaj promast 60
COc1ccc(-c2nnc(SC(C)C(=O)Nc3nccs3)n2-c2ccccc2)cc1OC (stereo unspecified)	Lmaj promast 53.8
Cc1cc(C(=O)N2CCN(S(=O)(=O)c3ccccc3F)CC2)c(C)o1	none
COc1ccc(N2Nc3n[nH]c(N)c3N2)cc1	none
CS(=O)(=O)NCCCNc1ccc(Cl)cc1[N+](=O)[O-]	none
CCN(CC(=O)Nc1c(F)cccc1F)C(=O)CCc1ccc(OC)cc1	none
CCOC(=O)c1c(-c2ccc(C)o2)csc1NC(=O)CN1CCN(CC)CC1	none
CCOC(=O)Cn1c2ccccc2c2nc3ccccc3nc21	CHOP inhibitor 93
CC(C)(C)S(=O)(=O)c1ccc(S(=O)(=O)C(C)(C)C)s1	none
CCn1nc(C)c(/C=N/NC(=O)c2ccc3c(c2)c(C)c(C)n3Cc2ccccc2)c1C	none
C[n+]1cccc2cccc([O-])c21	none (no result: Lmaj promast, RAM inhibit, WT yeast gro inh)
CCCCCCSc1nnc(-c2cnn(-c3ccccc3)c2-n2cccc2)n1C	CHOP inhibitor 84
CC(C)N1CCC(=NNc2ccc(S(=O)(=O)N3CCOCC3)cc2[N+](=O)[O-])CC1	Lmaj promast 99
CCOP(=O)(OCC)C(Nc1cccc(C(F)(F)F)c1)c1ccc(C)cc1 (stereo unspecified)	Lmaj promast 59
c1ccc(CCNc2ncnc3scc(C4COc5ccccc5O4)c23)cc1 (stereo unspecified)	Lmaj promast 85, WT yeast gro inh 69
CCOC(=O)N1CCN(C(=O)C(=O)NN)CC1	none
CSc1cccc(NC(=O)N2CCCC(CNS(=O)(=O)Cc3ccccc3)C2)c1 (stereo unspecified)	none
CCOC(=O)C1=C(N)OC2=C(C(=O)CC(C)(C)C2)C1C1CCCCC1 (stereo unspecified)	CHOP inhibitor 96
CC(C)C(=O)Nc1cc(S(=O)(=O)Nc2ccc(Cl)cc2)ccc1Cl	WT yeast gro inh 73.8
CCOC(=O)C1=C(C)N(C)C(C)=C(C(=O)OCC)C1c1ccsc1	none
O=C(Nc1ccccc1)Nc1nc(-c2ccccc2)cs1	none (no result: Lmaj promast, RAM inhibit, WT yeast gro inh)
C=CCn1c(CCC(=O)Nc2ccc(C)c(Cl)c2)nnc1SCC(=O)Nc1ccccc1C	none
O=[N+]([O-])c1ccc(-c2ccc(/C=N/Nc3nc(N4CCCC4)nc(N4CCCC4)n3)o2)cc1	none
COc1cccc2cc(C(C)OC(=O)Nc3ccc(C)cc3)oc12 (stereo unspecified)	none
COc1ccc(CN(C#N)c2nc(SC)nc(N(C)C)n2)cc1	RAM inhibit 11
CC(c1ccccc1)N1C(=O)/C(=C/c2ccncc2)SC1=S (stereo unspecified)	CHOP inhibitor 86 (no result: Lmaj promast, RAM inhibit, WT yeast gro inh)
Cc1c(O)c2c3c(cccc3c1O)C(=O)N(c1ccccc1)C2=O	none
O=C(NC(CC(=O)N1CCN(c2ccc([N+](=O)[O-])cc2)CC1)c1ccccc1)c1ccccc1Cl (stereo unspecified)	Lmaj promast 83
NC(=O)OCC(COC(N)=O)c1ccccc1	CHOP inhibitor 97!
COC(=O)COc1ccc2c(-c3ccc(OC)cc3)cc(=O)oc2c1	none
